High-throughput results: PubChem BioAssay, several laboratories
PrPC TRFRET: inhibitors of human cell surface prion protein PrPC; TR-FRET read-out; P04156; 0.43% of 370,000 active; inhibition, % at 13.8 µM; in the data active means inhibition above about 24%; further: 0% = median of the test wells and 100% = reference compound wells
Y pestis TopoI: blocks Yersinia pestis topoisomerase I activity | 0.064% of 360,000 active | activity, % at 10 µM | Y. pestis Topo-I cleavage product accumulation, plate reader; in the data active means activity above about 50%, passing the limit was not always enough
Vc quorum ag: inducers of Vibrio cholerae quorum light production without autoinducers; 0.16% of 350,000 active; activation, % at 18.7 µM; V. cholerae BH1578 lux reporter, luminescence, 6 h; in the data active means activation mostly above about 9.7%, no sharp cut-off
CCHFV vOTU inh: CCHFV vOTU protease inhibition | Pep-AMC fluorescence | 0.55% of 370,000 active | AID 651958 | inhibition, % at 11.5 µM; in the data active means inhibition above about 30%; further: 0% = vehicle wells with enzyme and 100% = no enzyme wells
PrPC confirm: cell surface PrPC inhibition, TR-FRET confirmation; inhibition, % at 13.8 µM; cell surface PrPC level; 65% of 1,500 active; shares compounds with PrPC TRFRET; AID 743200; in the data active means inhibition above about 25%
LD9 cytotox: kills or reduces viability of LD9 cells in PrPc counter-screen | shares compounds with PrPC TRFRET | LD9 cells cytotoxicity, luminescence viability | inhibition, % at 13.8 µM | 29% of 1,500 active | AID 743201; in the data active means inhibition above about 9.5%
An asterisk follows results filed as active; i = inactive; u = inconclusive; x = not tested or not shown. An excerpt weighted towards active compounds, which were near 1.1% of everything screened.

SMILES	PrPC TRFRET	Y pestis TopoI	Vc quorum ag	CCHFV vOTU inh	PrPC confirm	LD9 cytotox
CC(C)(C)NC(=O)CN(Cc1cccs1)C(=O)C1COc2ccccc2O1 (stereo not drawn)	-3	-3	-4	5	x	x
Cc1cc(NCCCn2ccnc2)n2nc(C)c(-c3ccc(Cl)cc3)c2n1	44*	20	i	8	2	9.7*
Cn1c(CC(=O)NNC(=O)c2ccc(F)cc2F)nc2ccccc21	1	-3	0	-5	x	x
Cc1ncc(S(=O)(=O)c2ccc(Cl)cc2)c(N)n1	1	-6	0	-1	x	x
CCOC(=O)N1CCN(C2=C(NS(=O)(=O)c3ccc(Br)cc3)C(=O)c3ccccc3C2=O)CC1	-50	-9	i	13	x	x
CC(=O)NCCN=C(C)c1sc2ccccc2c1O	-8	3	-2	3	x	x
CC(C)OC(=O)CSc1nc(Cc2ccccc2)nc2ccccc12	60*	4	2	16	87*	3
S=C(NCCc1ccccc1)N1CCn2cccc2C1c1cccnc1 (stereo not drawn)	32*	-10	i	-13	2	-4
CCc1ccccc1Nc1nn2c(=O)c3ccc(C(=O)NCc4ccccn4)cc3nc2s1	38*	14	i	19	25*	-7
COc1ccc2[nH]c3c(=O)n(CCCCCC(=O)NCCC(C)C)c(=S)[nH]c3c2c1	3	1	i	-8	x	x
CN(C)c1nc(OCCOC(=O)Nc2ccc(Cl)cc2Cl)nc(N(C)C)n1	x	12	0	x	x	x
CC(O)CNc1nc2c(c(=O)n(Cc3ccc(Cl)c(Cl)c3)c(=O)n2C)n1C (stereo not drawn)	4	-12	-1	-8	x	x
CCOc1ccc(OCCn2c(=S)[nH]c3c(N)ncnc32)cc1	-2	6	i	-7	x	x
O=C(CNc1ccccc1C(=O)O)c1ccccc1	1	-1	i	-14	x	x
COc1ccc2[nH]c(C(=O)Nc3ccc(C)c(F)c3)cc2c1	39*	-8	0	-6	99*	5
CCOC(=O)C1CCCN(C(=O)CCNS(=O)(=O)c2ccc3c(c2)CCC(=O)N3)C1 (stereo not drawn)	4	7	0	0	x	x
CC1CN(C2=N/C(=C/c3ccc4c(c3)OCO4)C(=O)N2)CC(C)O1 (stereo not drawn)	-8	-9	0	21	x	x
Cc1ccc(S(=O)(=O)Nc2cccc3cccnc23)cc1	39*	7	0	11	72*	82*
O=C(Nc1nc(-c2ccccc2)c(C(=O)c2ccccc2)s1)c1ccc(S(=O)(=O)N2CCCC2)cc1	-4	-10	-1	3	x	x
Cc1ccc2ncnc(Nc3ccccc3)c2c1	6	-3	i	5	x	x
CN1/C(=C\C(=S)NC(=O)c2cccc(Br)c2)C(C)(C)c2ccccc21	25*	22	0	-4	30*	16*
COc1ccc(C(=O)Nc2ccccc2C(=O)NC(Cc2ccc(O)cc2)C(=O)NNC(=O)c2ccc(C)cc2)cc1 (stereo not drawn)	83*	-10	-1	-3	6	-1
COc1ccc2[nH]c(C(=O)N/N=C/c3ccc(O)cc3O)cc2c1	32*	-19	i	1	40*	19*
COc1ccc(C(C(=O)NC2CCCC2)N(C(=O)c2snc(-c3ccc(F)cc3)c2N)c2ccc(OC)cc2)cc1 (stereo not drawn)	46*	12	6	2	60*	0
CC1(C)CC(=O)C=C(NCC(=O)O)C1	6	2	-5	1	x	x
SMILES	PrPC TRFRET	Y pestis TopoI	Vc quorum ag	CCHFV vOTU inh	PrPC confirm	LD9 cytotox
CC(C)N1CCc2c(sc(NC(=O)c3ccc([N+](=O)[O-])o3)c2C(N)=O)C1	49*	-8	0	3	62*	54*
O=C(C[n+]1cc(Br)cc2ccccc21)c1ccccc1	-12	7	i	-7	x	x
O=C(c1ccc(C(F)(F)F)cc1)N1CCC(=O)N(C(CO)Cc2ccccc2)CC1 (stereo not drawn)	-3	u	i	-3	x	x
COC(=O)CSc1ncnc2scc(-c3ccccc3)c12	50*	12	i	-1	67*	-1
Fc1ccccc1/C=N/Nc1ncnc2nc[nH]c12	-5	0	x	26	x	x
O=C(O)c1ccc(NC(=O)C2CC=CCC2C(=O)O)cc1 (stereo not drawn)	31*	-3	-1	4	6	-1
Cc1nnc(SCC(=O)Nc2cc(C(N)=O)cc(C(N)=O)c2)n1-c1ccccc1	45*	7	0	23	29*	-6
Cc1cc2cc(CNC(=O)c3ccc(S(=O)(=O)N4CCCCC4)cc3)ccc2[nH]1	29*	5	-2	4	12	-5
CCOC(=O)C(C)Sc1nc(-c2ccccc2)nc2ccccc12 (stereo not drawn)	84*	6	-6	-11	109*	3
COc1cc(/C=N/Nc2ccccc2)ccc1O	4	-4	-1	20	x	x
O=C(NCc1ccc2c(c1)OCO2)C1CCCN1C(=O)Nc1ccccc1 (stereo not drawn)	-3	-3	0	-11	x	x
Cn1cc(CCCC(=O)NCc2ccccc2)c2ccccc21	0	6	1	-16	x	x
CNC(=O)OCc1nc(SSC(C)(C)C)n(C)c1COC(=O)NC	50*	5	2	-15	23	92*
Cc1ccc(SC2=C[C@@]3(O)CC[C@@H](O)[C@@](Sc4ccc(C)cc4)(C2=O)[C@H]3O)cc1	27*	x	x	7	20	-9
CCOC(=O)C1CCCN(Cc2cc(=O)oc3cc(C)c(C)cc23)C1 (stereo not drawn)	6	15	0	6	x	x
CC(C)[C@@H](NC(=O)OC(C)(C)C)c1cc(C(=O)c2c(-c3ccccc3)[nH]c3ccccc23)c(N)s1	41*	x	x	13	30*	-10
COCc1cc(C)nc(SCc2ccccc2Cl)c1C#N	25*	38	i	-5	7	-4
C1=C(CCNc2ncnc3c2[nH]c2ccccc23)CCCC1	40*	-14	-3	6	40*	22*
CCOC(=O)CSc1nc(-c2ccccc2)nc2ccccc12	105*	-2	i	5	116*	3
CC1=C(O)C(=O)C=C2C1=CC=C1C2(C)CCC2(C)C3CC(C)(C(=O)O)CCC3(C)CCC12C (stereo not drawn)	62*	11	x	29	89*	98*
CCCN(C(=O)c1cc(Cl)nc2ccccc12)c1c(N)n(Cc2ccccc2)c(=O)[nH]c1=O	4	0	0	-9	x	x
Cc1ccc(-c2csc(NC(=O)c3cccc(C)c3)c2C(=O)O)cc1	36*	-9	-1	18	50*	-6
CC(C)CCCCCCCCCCCCC(=O)NCC(=O)NC1C(C)OC(Nc2ncnc3nc[nH]c23)C(O)C1O (stereo not drawn)	25*	19	i	-12	79*	33*
CCC(=O)NC(c1ccccc1OC)c1ccc2cccnc2c1O (stereo not drawn)	x	-5	i	x	x	x
COc1ccc(/C=C/C(=O)NCCN2CCOCC2)cc1OC	5	0	i	-5	x	x
Cc1cccc(/C=C(\c2nc3ccccc3[nH]2)S(=O)(=O)c2ccccc2)c1	25*	-1	0	3	17	22*
